High-throughput results from PubChem.
The entries come from a sample that favours hits as a whole.
FECH block = blocks human mitochondrial ferrochelatase activity. calls only at 10 µM (by protocol). AID 1671448. P22830. purified FECH, Ni-mesoporphyrin absorbance 550 nm. 20,000 tested, 3.3% active;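 active = enzyme reaction rate more than 3 SD below the solvent-only control wells on the same plate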;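 also: lower slope than DMSO wells means FECH inhibition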
Target sequence (P22830 whole entry, looked up): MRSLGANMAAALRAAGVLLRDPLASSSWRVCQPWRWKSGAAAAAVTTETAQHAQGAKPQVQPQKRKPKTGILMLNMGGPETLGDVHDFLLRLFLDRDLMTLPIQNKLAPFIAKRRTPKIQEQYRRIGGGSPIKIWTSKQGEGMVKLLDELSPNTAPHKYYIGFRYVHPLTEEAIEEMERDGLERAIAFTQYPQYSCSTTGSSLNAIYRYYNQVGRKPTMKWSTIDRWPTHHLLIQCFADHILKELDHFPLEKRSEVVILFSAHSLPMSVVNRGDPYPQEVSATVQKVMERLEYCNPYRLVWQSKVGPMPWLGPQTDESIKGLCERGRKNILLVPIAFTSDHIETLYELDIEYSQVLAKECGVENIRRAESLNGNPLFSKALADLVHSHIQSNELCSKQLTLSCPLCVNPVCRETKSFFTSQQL
* = called active by the depositor; i = inactive; + = active, no number.

SMILES	FECH block
CNc1ncccc1C(=O)NCC1CCN(Cc2cnc(C)[nH]2)C1 (centres undefined)	i
COc1ccc(N2C(=O)N(CC(=O)NCCc3ccccc3)c3ccccc3S2(=O)=O)cc1OC	i
COCCNC(=O)C1(C)Cn2c(cc3ccsc32)C(=O)N1Cc1ccccc1OC (centres undefined)	i
CCOc1ccc(S(=O)(=O)N2CCN(c3nc(C)cc(N4CCCC4)n3)CC2)cc1	i
CCN(CC)Cc1cnc2c(C(=O)N3CCC3c3cccs3)cnn2c1 (centres undefined)	i
CCCc1ncncc1C(=O)N1CCCC(Nc2ccc3c(c2)OCCO3)C1 (centres undefined)	i
Cc1ccc(C2(O)CCN(C(=O)c3cnc(-c4cccnc4)nc3)CC2)nc1	i
O=S(=O)(N1CCCC1)N1CCC2(CCCN(Cc3ccc(F)cc3)C2)C1 (centres undefined)	i
CCCCC(=O)Nc1cc(C)ccc1OCc1cc(=O)n2oc(C)cc2n1	i
Cc1ccoc1C(=O)NCC1(Cn2ccnc2)CC1	i
Cc1ccc(Nc2nc(N3CCN(c4ccc(F)cc4)CC3)nc3c2cnn3-c2ccccc2)cc1C	i
CCOC(=O)c1[nH]c2ccccc2c1CN1CCN(c2ncc(F)cn2)CC1	+
CN1CCN(Cc2cc(=O)n3[nH]c(-c4ccc(C(C)(C)C)cc4)nc3n2)CC1	i
COc1ccc(NC(=O)CN2CCCN(Cc3ccccc3)S2(=O)=O)cc1Cl	i
CN1CCC(CN2CCN(CCC(=O)N3CCCc4ccccc43)CC2)CC1	i
Cc1ccc2[nH]c(CN(C)Cc3nc(-c4cccnc4)no3)nc2c1C	+
CNC(=O)c1[nH]cnc1C(=O)NCc1ccccc1	+
Cc1ccccc1-c1nc2nc(CNc3cccc(Cl)c3)cc(=O)n2[nH]1	i
Cc1nc2nc(C)c(NC(=O)Nc3cccc(C(F)(F)F)c3)c(=O)n2[nH]1	i
CC(C)(C)c1cc(CN2CCCN3CCC[C@H]3C2)[nH]n1	i
O=C(c1cccs1)N1CC[C@@H](c2ccc3ccccc3c2)[C@H](O)C1	+
O=C(CN1c2ccc(F)cc2-c2ccccc2S1(=O)=O)NC(c1ccccc1)c1ccccc1	i
Cc1ccc(OC2(C(=O)NCCNc3cccnc3)CCNCC2)cc1	i
Cc1cccc(N2CCN(CC(=O)N3CCCC(N(C)C)CC3)CC2)c1 (centres undefined)	i
Cc1ccc(-c2cc(N3CCN(S(=O)(=O)c4ccc(F)cc4)CC3)ncn2)cc1	i
SMILES	FECH block
CCC(C)NC(=O)C1CCN(c2ccc(-c3ccc(F)cc3)nn2)CC1 (centres undefined)	i
CCc1cccc(N2C(=O)N(CC(=O)NC3CCCCC3)c3ccccc3S2(=O)=O)c1	i
Cc1nc2c(c(NCCc3csc(-c4cccnc4)n3)n1)CCNC2	i
CCc1nc2nc(C)cc(N3CCN(c4ccc(OC)cc4)CC3)n2n1	i
CCOc1ccccc1CN(C(=O)c1cn2cc(Cl)ccc2n1)C1CC1	+
COc1cccc(NCc2nc3nc(C)c(Cc4ccc(Cl)cc4)c(=O)n3[nH]2)c1	+
CCO[C@H]1COC[C@@H]1NC(=O)Cn1cc(Cl)c(C)n1	i
COc1ccc(CCNC(=O)CN2CCN(Cc3ccc(F)cc3Cl)S2(=O)=O)cc1OC	+
CCCC(=O)Nc1ccc(Sc2c(CCC)c(C)nc3ncnn23)cc1	+
CCCc1nc(C(=O)N2CCCC3(C2)C(=O)N(C)c2ccccc23)cs1 (centres undefined)	i
COc1ccc(/C=C/CN2CCN(c3ncc(Cl)cn3)CC2)cc1	i
COc1ccc(S(=O)(=O)NCc2nc3cccnc3n2C2CCCC2)cc1	i
CCOC(=O)c1ccc(NS(=O)(=O)c2cc(N3C(=O)CCS3(=O)=O)ccc2C)cc1	i
Cc1ccc(CN2CCCN(CC(=O)NCc3ccccc3Cl)S2(=O)=O)cc1	+
CCCCOc1ccc(CNC(=O)c2ccc(CN3C(=O)CCn4nccc43)cc2)cc1	i
CCOc1ccc2[nH]c(=O)c(CN3CCCN(C(=O)C4CC4)CC3)cc2c1	i
CCOc1ccc(NCc2cc(=O)n3[nH]c(NCc4ccccc4)nc3n2)cc1	i
CCC1=C(c2ccc(OC)cc2)S(=O)(=O)N(CC(=O)Nc2cc(OC)ccc2OC)C1=O	i
COc1cc(-c2ncc[nH]2)ccc1OCC(N)=O	i
Cc1cc(Sc2ccc(NC(=O)Nc3cccc(F)c3)cc2)n2ncnc2n1	i
Cc1cccc(CN2CCN(CC(=O)Nc3ccc(C)c(C)c3)S2(=O)=O)c1	+
CCc1nc2nc(C)c(NC(=O)Nc3cccc(Cl)c3)c(=O)n2[nH]1	i
Cc1ccc2nc(CN3CCCC4(C3)C(=O)N(C)c3ccccc34)cn2c1 (centres undefined)	i
COc1ccc(CNc2nc3nc(CNc4cccc(Cl)c4)cc(=O)n3[nH]2)cc1	i
C=CCNc1ccccc1C(=O)N1CCN(CCS(C)(=O)=O)CC1	i
SMILES	FECH block
CCCNC(=O)c1nc[nH]c1C(=O)NCc1ccccc1	i
CCN(CC)Cc1cnc2c(C(=O)N(C)Cc3sccc3C)cnn2c1	i
Cc1ccc(C2=CC(c3ccccc3Cl)n3nc(NC(=O)c4cccnc4)nc3N2)cc1 (centres undefined)	+
COCCN(Cc1cnn(C)c1)C(=O)C1CCNC1 (centres undefined)	i
CCOc1ccc(S(=O)(=O)NCCn2c(-c3ccc(C)cc3)nc3cccnc32)cc1	+
Cn1cnc(-c2ccccc2)c1-c1cccc2cnccc12	i
Cc1cc(C)c(S(=O)(=O)N2CCN(Cc3nc4cccnc4n3-c3cccc(F)c3)CC2)cc1C	i
Cc1ccccc1-c1cc(O)c2c(c1)CN(C(=O)CCn1cnnc1)CCO2	i
Cc1ccc(CN2CCCN(CC(=O)Nc3cccc(Cl)c3)S2(=O)=O)cc1	i
CCCN(c1nc2nc(C)cc(C)n2n1)S(=O)(=O)c1ccc(C)cc1	+
Cc1ccc(S(=O)(=O)NCc2nc3cccnc3n2CC(C)C)cc1C	+
CCn1c(=O)n(Cc2cccc(Cl)c2)c(=O)c2cnc(-c3ccc(OC)cc3)nc21	+
COc1ccc(NC(=O)CN2CCN(Cc3ccccc3Cl)S2(=O)=O)cc1OC	i
Cc1ccccc1N1C(=O)N(CC(=O)NC2CCCC2)c2ccccc2S1(=O)=O	i
Cc1nn(-c2cc(N3CCCC3)ncn2)c(C)c1CCC(=O)Nc1ccc(Cl)cc1	i
CN1CC(=O)N(CC(=O)Nc2ccccc2)c2ccccc2C1=O	i
CCOc1ccc(CCNC(=O)CC2CCN(S(=O)(=O)c3ccccc3)CC2)cc1	i
CCc1ccccc1NCc1nc2nc(C)c(Cc3ccc(Cl)cc3)c(=O)n2[nH]1	+
Cc1nc(CN2CCN(C(=O)CSc3nnc(C)s3)CC2)no1	i
COc1cccnc1-c1c(C)cc(C)cc1C	i
Cc1cc(N2CCN(C(=O)Nc3nc(-c4ccccc4)ns3)CC2)cc(C)n1	i
CCOC(=O)c1ccccc1NC(=O)CN1CCN(Cc2ccc(F)cc2Cl)S1(=O)=O	+
Cc1nc(NCCc2nc3c(s2)CCC3)c2cnn(C)c2n1	i
O=C(CN1C(=O)C2CCCCN2C(=O)c2ccccc21)NCc1ccc(F)cc1 (centres undefined)	i
